{
  "source": "the supplement of paper PMC8728848",
  "assay_in_all_cases": "glycan array binding signal (z-score within array); higher = stronger binding",
  "details_in_all_cases": "glycan notation: IUPAC condensed, linker removed",
  "key": {"[1]": {"test_system": "Neu5Ac(a2-8)Neu5Ac(a2-3)Gal(b1-4)GlcNAc", "outline": "(§1)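 Glycan array binding is given as a within-array Z-score, which can be read as non-binding when negative. The arrays, 3228 of them, came from the Consortium for Functional Glycomics database and were retained only where the protein sequence was available. Z-scores were averaged across arrays of the same protein sequence at different concentrations or buffers and across linkers.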"}, "[2]": {"test_system": "Neu5Gc(a2-3)Gal(b1-4)GlcNAc", "outline": "as §1"}, "[3]": {"test_system": "Neu5Ac9Ac(a2-6)Gal(b1-4)GlcNAc", "outline": "as §1"}, "[4]": {"test_system": "Neu5Ac(a2-6)Gal(b1-4)GlcNAc(b1-6)[Gal(b1-3)GlcNAc(b1-3)]Gal(b1-4)Glc", "outline": "as §1"}, "[5]": {"test_system": "Neu5Ac(a2-8)Neu5Ac(a2-8)Neu5Ac(a2-8)Neu5Ac(a2-8)Neu5Ac(a2-8)Neu5Ac(a2-8)Neu5Ac(a2-8)Neu5Ac", "outline": "as §1"}, "[6]": {"test_system": "Neu5Ac(a2-6)Gal(b1-4)GlcNAc", "outline": "as §1"}, "[7]": {"test_system": "Neu5Ac(a2-6)GalNAc(b1-4)GlcNAc", "outline": "as §1"}, "[8]": {"test_system": "Neu5Ac(a2-6)GlcNAc(b1-4)GlcNAc", "outline": "as §1"}, "[9]": {"test_system": "Neu5Ac(a2-8)Neu5Ac(a2-3)Gal(b1-3)GalNAc(b1-4)[Neu5Ac(a2-8)Neu5Ac(a2-3)]Gal(b1-4)Glc", "outline": "as §1"}, "[10]": {"test_system": "Neu5Ac(a2-8)Neu5Ac(a2-3)Gal(b1-3)GalNAc(b1-4)[Neu5Ac(a2-3)]Gal(b1-4)Glc", "outline": "as §1"}, "[11]": {"test_system": "Neu5Ac(a2-6)Gal(b1-4)GlcNAc(b1-3)[Neu5Ac(a2-6)Gal(b1-4)GlcNAc(b1-6)]GalNAc", "outline": "as §1"}, "[12]": {"test_system": "Neu5Ac(a2-6)Gal(b1-4)GlcNAc6S", "outline": "as §1"}, "[13]": {"test_system": "Neu5Ac(a2-6)Gal", "outline": "as §1"}, "[14]": {"test_system": "Neu5Ac(a2-8)Neu5Ac(a2-3)[Gal(b1-3)GalNAc(b1-4)]Gal(b1-4)Glc", "outline": "as §1"}, "[15]": {"test_system": "Neu5Gc(a2-3)Gal(b1-3)GlcNAc", "outline": "as §1"}, "[16]": {"test_system": "Neu5Ac(a2-8)Neu5Ac(a2-3)Gal(b1-4)Glc", "outline": "as §1"}, "[17]": {"test_system": "Neu5Ac(a2-8)Neu5Ac(a2-8)Neu5Ac(a2-3)[GalNAc(b1-4)]Gal(b1-4)Glc", "outline": "as §1"}, "[18]": {"test_system": "Neu5Gc(a2-3)Gal(b1-3)[Fuc(a1-4)]GlcNAc", "outline": "as §1"}},
  "note": "Shown is part of a subset that was picked to be rich in the strongest signals.",
  "data": [
    {"substance": "AgI/IIC123-GFP (Streptococcus mutans)", "values": [
      {"measurement": "glycan array binding signal (z-score)", "setting": "[1]", "value": -0.506},
      {"measurement": "glycan array binding signal (z-score)", "setting": "[2]", "value": -0.472}
    ]},
    {"substance": "GspB (Streptococcus gordonii), Q939N5", "values": [
      {"measurement": "glycan array binding signal (z-score)", "setting": "[3]", "value": 2.97}
    ]},
    {"substance": "MIC3-MAR1b (Eimeria tenella), B6VCV4", "values": [
      {"measurement": "glycan array binding signal (z-score)", "setting": "[4]", "value": 1.38},
      {"measurement": "glycan array binding signal (z-score)", "setting": "[5]", "value": -0.531}
    ]},
    {"substance": "Epa22", "values": [
      {"measurement": "glycan array binding signal (z-score)", "setting": "[4]", "value": 0.104},
      {"measurement": "glycan array binding signal (z-score)", "setting": "[6]", "value": -0.607},
      {"measurement": "glycan array binding signal (z-score)", "setting": "[7]", "value": -0.394},
      {"measurement": "glycan array binding signal (z-score)", "setting": "[8]", "value": -0.046}
    ]},
    {"substance": "BambL (Burhholderia ambifaria), Q0B4G1", "values": [
      {"measurement": "glycan array binding signal (z-score)", "setting": "[9]", "value": -0.308}
    ]},
    {"substance": "SpGH101 (Streptococcus pneumoniae), Q8DR60", "values": [
      {"measurement": "glycan array binding signal (z-score)", "setting": "[6]", "value": -0.172},
      {"measurement": "glycan array binding signal (z-score)", "setting": "[2]", "value": -0.177}
    ]},
    {"substance": "MIC3-MAR5 (Eimeria tenella), B6VCV4", "values": [
      {"measurement": "glycan array binding signal (z-score)", "setting": "[10]", "value": 3.86},
      {"measurement": "glycan array binding signal (z-score)", "setting": "[5]", "value": -0.75}
    ]},
    {"substance": "AgI/II Vhelical-GFP (Streptococcus mutans)", "values": [
      {"measurement": "glycan array binding signal (z-score)", "setting": "[11]", "value": -0.298},
      {"measurement": "glycan array binding signal (z-score)", "setting": "[12]", "value": -0.076},
      {"measurement": "glycan array binding signal (z-score)", "setting": "[13]", "value": -0.257},
      {"measurement": "glycan array binding signal (z-score)", "setting": "[10]", "value": -0.253},
      {"measurement": "glycan array binding signal (z-score)", "setting": "[14]", "value": 0.136},
      {"measurement": "glycan array binding signal (z-score)", "setting": "[15]", "value": 0.551}
    ]},
    {"substance": "LcI (Legionella pneumophila)", "values": [
      {"measurement": "glycan array binding signal (z-score)", "setting": "[7]", "value": -0.669},
      {"measurement": "glycan array binding signal (z-score)", "setting": "[3]", "value": 0.198}
    ]},
    {"substance": "Actinohivin (Actinomycete K97)", "values": [
      {"measurement": "glycan array binding signal (z-score)", "setting": "[12]", "value": -0.199},
      {"measurement": "glycan array binding signal (z-score)", "setting": "[7]", "value": -0.197},
      {"measurement": "glycan array binding signal (z-score)", "setting": "[13]", "value": -0.147},
      {"measurement": "glycan array binding signal (z-score)", "setting": "[16]", "value": -0.163},
      {"measurement": "glycan array binding signal (z-score)", "setting": "[17]", "value": -0.14},
      {"measurement": "glycan array binding signal (z-score)", "setting": "[18]", "value": -0.168}
    ]},
    {"substance": "SiiE (Salmonella typhimurium), A0A0H3NVH0", "values": [
      {"measurement": "glycan array binding signal (z-score)", "setting": "[17]", "value": -0.437}
    ]}
  ]
}
